Screening results deposited in PubChem by Sanford-Burnham Center for Chemical Genomics.
tim10-1 inh: growth inhibitors of tim10-1 mutant yeast, primary screen, luminescence, uHTS. S. cerevisiae tim10-1 ts strain growth, BacTiter-Glo, 24 h. inhibition, % at 20 µM. actives 2.2% (n = 330,000);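 active means inhibition of at least 40%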;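 further: mutant grown at 25 °C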
NALP3 yeast inh: NALP3 inflammasome inhibitors in reconstituted yeast, primary screen, luminescence, uHTS | Yeast reconstituted NLRP3/ASC/caspase-1, beta-gal luminescence, 24 h | inhibition, % at 10 µM | actives 0.39% (n = 330,000) | AID 2825, 2010;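 active means inhibition of 50% or more; inactive means inhibition below 50%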
tim23-1 inh: growth inhibitors of tim23-1 mutant yeast, primary screen, luminescence, uHTS; actives 1.3% (n = 330,000); AID 463212, 2010; inhibition, % at 20 µM; S. cerevisiae tim23-1 growth, BacTiter-Glo luminescence, 24 h;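 active means growth inhibition of the mutant yeast at or above 50%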;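 further: temperature-sensitive mutant grown at 25 °C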
TIM10 inh: growth inhibitors of isogenic TIM10 control yeast, primary screen, counter-screen for tim10-1 yeast inhibitor project, luminescence, uHTS | S. cerevisiae TIM10 strain growth, BacTiter-Glo luminescence, 24 h | inhibition, % at 10 µM | actives 1.4% (n = 330,000);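 active means inhibition of 40% or more at the single tested concentration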;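 further: wild-type TIM10 isogenic control strain grown at permissive 25 °C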
NALP1 inh: NALP1 inflammasome inhibitors in reconstituted yeast, colorimetric, S. cerevisiae, triplicate retest. S. cerevisiae NALP1/ASC/caspase-1 growth, X-gal OD620, 72 h. inhibition, % at 10 µM. actives 0.61% (n = 280,000). AID 2071, 2009; in the data active means inhibition mostly above about 24%, no sharp cut-off; inactive means mostly below about 32%
tim10-1 confirm: growth inhibitors of tim10-1 mutant yeast, confirmation, single concentration, luminescence, S. cerevisiae. shares compounds with tim10-1 inh. S. cerevisiae tim10-1 ts strain growth, BacTiter-Glo, 24 h. inhibition, % at 20 µM. actives 56% (n = 7,400);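 active means inhibition of yeast growth at or above a set limit in either of two repeat tests at 20 µM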;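 further: tim10-1 mutant grown at permissive 25 °C to find synthetic lethal compounds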
tim10 confirm: growth inhibitors of wild-type TIM10 yeast, confirmation, counter-screen for tim10-1 synthetic lethality project, single concentration, luminescence, S. cerevisiae; shares compounds with TIM10 inh; S. cerevisiae tim10 strain growth, BacTiter-Glo luminescence, 24 h; inhibition, % at 10 µM; actives 63% (n = 4,600); AID 463215, 2010;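 active means inhibition of yeast growth at or above a set limit in either of two replicates at 10 µM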; further: this counterscreen used the strain with wild-type TIM10
Hits are given with their value; i = inactive; nt = no result shown. Sampled rows, rich in hits. Any-hit rate of the full collection: about 4.1%.

SMILES | tim10-1 inh | NALP3 yeast inh | tim23-1 inh | TIM10 inh | NALP1 inh | tim10-1 confirm | tim10 confirm
COc1ccc(OC)c(Cc2nnc(CCC(=O)N3CCN(C4CCCC4)CC3)o2)c1 | i | i | i | i | i | nt | nt
COc1ccc(Nc2nc(-c3ccc4c(c3)NC(=O)CO4)cs2)cc1 | i | i | i | 46.2 | i | 30.7 | 46.3
COc1ccc2c(c1)c1nnc(SC)nc1n2C | 63 | i | i | 81 | i | 66 | 81
CC(OC(=O)c1ccc(CN2CCCC2=O)cc1)C(=O)Nc1ccc(Cl)cc1 (stereo unspecified) | i | i | i | i | nt | nt | nt
S=c1[nH]nc(CSc2nc3ccccc3s2)n1C1CCCCC1 | 47 | i | i | 49 | i | 42 | i
COc1ccc(NC(=O)c2cccc(S(=O)(=O)N3CCc4ccccc43)c2)cn1 | 46 | i | i | 45 | i | 41 | 40
S=C(NCCSCc1ccc(Cl)cc1)Nc1ccccc1 | 42 | i | i | 52 | i | 34 | i
CC(C(=O)O)n1nc(-c2ccccc2)c2ccccc21 (stereo unspecified) | i | i | i | i | i | nt | nt
CC(=O)c1c(O)cc(=O)n(-c2ccccc2)c1-c1ccc(C)cc1 | i | i | i | i | i | nt | nt
NNC(=O)c1ccc(Cn2cc(Cl)cn2)o1 | i | i | i | i | i | nt | nt
CC[C@@H]1CC=C[C@H]2[C@H]1C(=O)N(Cc1ccccc1)[C@H]2c1ccc2ccccc2c1 | 41 | i | i | 45 | i | i | 38
COc1cccc(/C=C/C(=O)Nc2ccccc2N2CCOCC2)c1 | i | i | i | i | i | nt | nt
COc1cc(C)ccc1Oc1ncnc(N)c1[N+](=O)[O-] | i | i | i | i | i | nt | nt
Cc1cccc(NC(=S)NNC(=O)c2cc3c(s2)CCC(C)C3)c1C (stereo unspecified) | 59 | i | i | 51 | i | 39 | 32
CCOc1cc2c3c(c1)C1(Nc4ccccc4S1)C(=O)N3C(C)(C)CC2C (stereo unspecified) | 49.5 | i | i | 47.3 | i | 48.5 | 31.7
CCOc1ccccc1NC(=O)CSc1nc2ccccc2c(=O)n1CC1CCCO1 (stereo unspecified) | i | i | i | i | i | nt | nt
O=C1OCCN1C(=O)[C@H]1[C@H](c2ccc(F)cc2)C(c2cccc(Cl)c2)=NN1c1ccccc1 | i | nt | i | i | nt | nt | nt
COc1ccccc1N1CCN(C(=O)c2ccc3[nH]c4c(c3c2)CC(C)CC4)CC1 (stereo unspecified) | 53 | i | i | 49 | i | 38 | 36
COc1cc2c(cc1NS(=O)(=O)N1CCCCC1)oc1ccccc12 | 41 | i | i | 44 | i | 37 | 35
Cn1cccc1/C=C1\CC(C(C)(C)C)C/C(=C\c2cccn2C)C1=O (stereo unspecified) | 45.4 | i | i | 40.7 | i | 42.8 | 41.6
COCCCn1c(SCC(=O)n2c(C)c(C)c3ccccc32)nnc1-c1ccoc1C | 44 | i | i | 40 | i | 33 | i
CCOC(=O)C1=C(C)N=C2c3ccccc3C(=O)C2C1c1ccc(Cl)cc1 (stereo unspecified) | i | i | i | i | i | nt | nt
CCOC(=O)C1CCN(C(=O)c2sc3nc(-c4ccccc4)cn3c2C)CC1 | 66 | i | i | 57 | i | 60 | 52
O=C(COC(=O)c1cc(Cl)ccc1Cl)Nc1ccc2[nH]c(=O)[nH]c2c1 | i | i | i | i | nt | nt | nt
O=C(N/N=C/c1ccc([N+](=O)[O-])o1)c1cc2ccccc2o1 | 58.8 | i | i | 45.1 | nt | 56.1 | 79.0
Nc1ccc2c(c1)C(=O)c1ccccc1-2 | i | i | i | i | nt | nt | nt
COc1ccc(C(=O)Nc2ccccc2C(=O)N/N=C/c2cccc3ccccc23)cc1 | 59.9 | i | i | 56.3 | i | 57.0 | 37.2
COc1ccc(N(C(=O)c2ccco2)S(=O)(=O)c2cccc([N+](=O)[O-])c2)cc1 | i | i | i | i | i | nt | nt
